From ChEMBL document CHEMBL3988442, “University of Dundee, Small-Polar-MMV Screening Library” (2021)
Out of some 48,000 compounds screened, about 13,000 (27%) showed an effect of 50% or more. The list shows a part of the results.

tested on: Wolbachia pipientis; assay: Anti-Wolbachia Cell-Based Screen; format: functional; set-up: scale not given: in the data most compounds retested in dose-response had high values; settings: 5 µM

Row | SMILES | Percent Effect [%]
1 | CN(C)C1CN(C(=O)Nc2cccc(OC(F)F)c2)C1 | -11.25
2 | O=C(O)C(F)(F)F.O=C(O)C(F)(F)F.c1cc(CN2Cc3nccn3CC(Cn3cncn3)C2)ccn1 (configuration not stated) | 106.6
3 | O=S(=O)(Nc1cnc(N2CCOCC2)nc1)c1ccc(C(F)(F)F)cc1 | -10.38
4 | CC(C)N(C)S(=O)(=O)N(C)Cc1cnn(Cc2ccccc2)c1 | -14.36
5 | Cc1nnc2n1CCN(CC(O)CN1CCC(C)CC1)C2 (configuration not stated) | -0.2217
6 | O=C1CCC2(CCCN(C(=O)c3cccnc3)CC2)N1 (configuration not stated) | -2.669
7 | O=C(C1CCC1)N1CCC(C2CCN(Cc3ccc(Cl)cc3)C2)CC1 (configuration not stated) | 11.03
8 | COc1ccccc1OCC(=O)n1nc(C)c(C)c1C | -12.46
9 | CC(Cn1ccnc1)NC(=O)N1CCN(Cc2cccs2)CC1 (configuration not stated) | 97.63
10 | Cc1nn(C)c(N2CCOCC2)c1CNCc1ccoc1C | 153.8
11 | COCCN1CCN(C(=O)C[C@@H]2C[C@@H](C(C)C)[C@H](CO)C=C2C)CC1 | -1.318
12 | Cc1ncc(CN2CCCC(O)(c3ccc(F)cc3)CC2)n1C.O=C(O)CC(O)(CC(=O)O)C(=O)O (configuration not stated) | 96.51
13 | COc1cccc(CN2CCC3(CC(Nc4ccncn4)C3)C2)c1F (configuration not stated) | 97.57
14 | Cc1ccc(-c2ncc(C(=O)NCCS(N)(=O)=O)s2)c(C)c1 | -6.964
15 | COc1c(CNCc2ccc(C(=O)N(C)C(C)C)cc2)c(C)nn1C | 196.4
16 | O=C(NCc1ccccn1)NCC(O)c1ccccc1C(F)(F)F (configuration not stated) | -3.765
17 | O=C(NCCc1cccc(F)c1)c1nc2c(s1)CCCN2C(=O)C1CC1 | 109.4
18 | CN(C)C(C)(C)CNCc1cn(C)nc1-c1cccnc1.Cl | 8.677
19 | Cc1cnn(CC(=O)Nc2cc(-n3nnnc3C3CC3)ccc2F)c1 | -3.572
20 | O=C(Cc1ccco1)N1C[C@H]2CCC[C@@]2(COc2cccnc2)C1 | -23.92
21 | O=C(NC1CCc2ccccc2C1)N1CCN(C(=O)C2CCC2)CC1 (configuration not stated) | -14.39
22 | CN(C)CCN1C(=O)CCCC12CCCN(C(=O)c1cc[nH]n1)C2.O=C(O)C(F)(F)F (configuration not stated) | 101.5
23 | CCCc1cc(NCc2noc(COC)n2)n2nccc2n1 | 6.33

Row | SMILES | Percent Effect [%]
24 | Cc1ccc(C(N)c2cccs2)cc1 (configuration not stated) | 13.29
25 | CCNC(c1ccc(C(C)C)cc1)c1cccnc1 (configuration not stated) | 85.86
26 | Cc1ccoc1C(=O)N1CC[C@@]2(C[C@H](NS(C)(=O)=O)CCO2)C1 | -10.72
27 | CC(=O)c1ccccc1-c1cc(C(=O)O)cc(S(=O)(=O)NC(C)C)c1 | 0.5422
28 | CCOc1cc(CNC(=O)NCc2nc(C)c(C)s2)ccn1 | -14.7
29 | COc1cc(Nc2c(C#N)c(=O)n(C)c(=O)n2C)cc(OC)c1 | 0.2169
30 | CCN(C1CCN(C(=O)c2cccc(Cl)c2)CC1)S(C)(=O)=O | 6.766
31 | O=C(c1n[nH]c2ccccc12)N1CCCC1c1noc(C2CC2)n1 (configuration not stated) | -5.823
32 | CC(C)[C@H]1COC(=O)N1CC(=O)N1CCN(C(=O)c2ccco2)CC1 | 1.132
33 | O=C(CN1CCCCC1Cn1cccn1)NC1CCOCC1 (configuration not stated) | -17.79
34 | NC(=O)Cn1ccc(NC(=O)C2(c3cccc(Cl)c3)CC2)n1 | -4.273
35 | CN1CCN(C(=O)[C@@H]2C[C@@H]3CCN(c4cccc(F)c4)C[C@H]3O2)CC1 | 96.73
36 | CC(C)Nc1cc(-c2c[nH]nc2C2CCN(C(=O)C3CCC3)C2)ccn1 (configuration not stated) | 269
37 | Cc1nn(-c2ccccc2)cc1C(=O)N1CCCC(n2cccn2)C1 (configuration not stated) | 7.584
38 | Cc1nc(CN2CCOC(Cn3cccn3)C2)nc2ccccc12 (configuration not stated) | 103.8
39 | CCN(Cc1ccccc1)C(=O)CN1CCCCC1Cn1cncn1 (configuration not stated) | -8.051
40 | CCNC(=O)[C@@H]1CCCN1[C@@H](C(=O)NC)c1ccccc1.Cl | 1.454
41 | N#Cc1ccc(NCCC2CCN(CC(F)(F)F)CC2)nc1 | -12.29
42 | Cn1cccc1C(O)CNS(=O)(=O)c1ccccc1F (configuration not stated) | -11.88
43 | Cc1cc(NC(=O)CCN2CCCCC2Cn2cncn2)no1 (configuration not stated) | 123.3
44 | CCN1Cc2nc(OC)c(CNC(=O)C3CCS(=O)(=O)CC3)cc2C1=O | 82.23
45 | O=C(O)C(F)(F)F.O=C(c1ccco1)N1CCCC2(CN(Cc3cccs3)CCO2)C1 (configuration not stated) | 7.002
46 | COCCn1ccc2ccc(C(=O)O)cc21 | 99.17

Row | SMILES | Percent Effect [%]
47 | Clc1ccc(CN2CCC3(CC2)CC(c2cccnc2)=NO3)cc1 | 114.5
48 | Cn1cccc1-c1cc(C(=O)N2CCCCC2c2ccc(F)cc2)[nH]n1 (configuration not stated) | 6.407
49 | Cc1c(Br)cccc1CSc1nnc(CO)n1C | 11.11
50 | O=C(O)C(F)(F)F.O=C(c1cnccn1)N1CCC(F)(F)C2(CCN(c3ccccn3)C2)C1 (configuration not stated) | -12.88
51 | COc1ccc(Br)cc1CN(C)c1nc2c(cnn2C)c(=O)[nH]1 | -19.59
52 | Cc1cc(C2CCC2)nc(N2CCN(Cc3nccn3C)CC2)n1 | -10.5
53 | CCN1CC2(CC1=O)CN(Cc1cnn(C)c1)CCN(C(C)=O)C2.O=C(O)C(F)(F)F (configuration not stated) | 1.894
54 | Cc1ccc2c(c1)CN(C(=O)c1ccccc1F)C(CN(C)C)CO2.Cl (configuration not stated) | -8.172
55 | CC(C)Cc1noc(CN2CCN(C(=O)c3ccccc3F)CC2)n1 | 100.3
56 | O=C(CCn1cc(Cl)cn1)N1CCC2(CC1)[C@H](O)C[C@@H]2OCCO | -14.25
57 | Cc1cccc(C(=O)N2C[C@@H]3[C@H](CC(=O)N4CCCC4)[C@@H]3C2)n1 | -9.844
58 | c1ccc(-c2nc3c(c(NCCc4c[nH]cn4)n2)CCNC3)cc1 | 7.707
59 | CCC(O)CN(CC(=O)Nc1cc(C)no1)c1ccccc1 (configuration not stated) | 5.147
60 | CC(=O)NCCNC(=O)NCC1Cc2ccccc2O1 (configuration not stated) | 101.6
61 | CCC(C)N(CC)C(=O)c1ccc2[nH]nnc2c1 (configuration not stated) | 122.8
62 | COCC(=O)N1CCC2(CCC2NC(=O)c2ccn(C)c2)CC1 (configuration not stated) | -13.3
63 | Cc1cc(CN2CCN(C(c3ccccc3)c3ccccc3)CC2)no1 | -4.667
64 | CCc1ncncc1C(=O)N1CCN(Cc2cscn2)CC1 | 108.1
65 | CCC(=O)NCC(=O)Nc1c(C)cnn1Cc1cc(F)ccc1F | -6.238
66 | COc1ccc2c(ccn2CC(=O)N2CCCC2Cn2cccn2)c1 (configuration not stated) | 2.808
67 | Cc1nc(C)n(CC2CCCN2Cc2nc3ccccc3n2C)n1 (configuration not stated) | 1.241
